The whole screen tested about 310,000 compounds, of which about 1,200 (0.39%) were called active. No rule for the calls is given here. A selection follows. Entries with a potency or affinity are not part of this list.
Each molecule was assayed against Large T antigen (Simian virus 40) (UniProt P03070) (assay: TAg ATPase/helicase activity blockers – biochemical (AID 1903)). Details: SV40 large T antigen ATPase/helicase inhibition assay; at 20 µM; hits give high values.
Sequence of Large T antigen (Simian virus 40) (P03070 whole entry, looked up): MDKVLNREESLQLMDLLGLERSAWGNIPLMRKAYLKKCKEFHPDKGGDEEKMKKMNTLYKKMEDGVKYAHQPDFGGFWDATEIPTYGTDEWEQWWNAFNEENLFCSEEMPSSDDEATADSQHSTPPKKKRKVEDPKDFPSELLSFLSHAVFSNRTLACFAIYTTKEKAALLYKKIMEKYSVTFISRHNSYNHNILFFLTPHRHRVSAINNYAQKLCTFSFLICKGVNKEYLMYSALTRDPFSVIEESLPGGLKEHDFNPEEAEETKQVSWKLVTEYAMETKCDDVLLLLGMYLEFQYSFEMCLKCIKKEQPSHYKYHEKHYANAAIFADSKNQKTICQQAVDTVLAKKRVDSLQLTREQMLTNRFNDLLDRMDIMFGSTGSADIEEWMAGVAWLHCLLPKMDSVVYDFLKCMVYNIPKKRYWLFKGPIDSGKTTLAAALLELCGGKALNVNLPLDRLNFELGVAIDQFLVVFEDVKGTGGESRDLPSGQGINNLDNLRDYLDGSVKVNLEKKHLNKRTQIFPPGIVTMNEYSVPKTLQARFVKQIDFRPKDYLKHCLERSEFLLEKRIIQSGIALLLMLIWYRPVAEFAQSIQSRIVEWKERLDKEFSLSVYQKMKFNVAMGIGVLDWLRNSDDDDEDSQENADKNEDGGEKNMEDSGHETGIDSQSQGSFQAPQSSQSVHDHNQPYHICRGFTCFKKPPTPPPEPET

SMILES	inhibition
CCN(CC)c1ccc(NC(=O)c2ccco2)c(C)c1	38% (inactive)
CCN(CC)c1ccc(NC(=O)c2ccc3c(c2)OCO3)c(C)c1	22.6% (inactive)
CCn1cc(C(=O)Nc2ccc(C)c([N+](=O)[O-])c2)cn1	2.51% (inactive)
CCn1cc(C(=O)Nc2ccc(F)c(F)c2)cn1	16% (inactive)
O=C(Nc1ccc(NC(=O)c2cccnc2)cc1)c1ccccc1	9.81% (inactive)
CCN(CC)c1ccc(NC(=O)c2c(OC)cccc2OC)c(C)c1	24.5% (inactive)
CCN(CC)c1ccc(NC(=O)c2cc(OC)cc(OC)c2)c(C)c1	19.6% (inactive)
CCc1ccc(NC(=O)c2cccnc2)cc1	21.3% (inactive)
O=C(CSc1nnc(Cc2ccccc2)n1Cc1ccco1)NC12CC3CC(CC(C3)C1)C2	3.4% (inactive)
CN(C)C(=O)C1CCC(=O)N1Cc1cccs1 (stereo not drawn)	3.97% (inactive)
COc1ccc(N=Cc2c(O)n(-c3ccc(OC)cc3)c(=O)c3ccccc23)cc1	17.6% (inactive)
CCOc1ccccc1N1CC(C(=O)NCCOc2ccccc2OC)CC1=O (stereo not drawn)	3.13% (inactive)
Cc1ccc(-c2nc(CS(=O)(=O)CC(=O)N3CCN(C)CC3)c(C)o2)cc1	6.58% (inactive)
Cc1nc2scc(C)n2c(=O)c1S(=O)(=O)N1CCN(c2ccc([N+](=O)[O-])cc2)CC1	13.7% (inactive)
CCc1ccc(N2CC(C(=O)NC3CC3)CC2=O)cc1 (stereo not drawn)	12.7% (inactive)
Cc1cc(F)ccc1NC(=O)c1cccnc1	3.85% (inactive)
Cc1ccccc1NC(=O)c1cccnc1	-1.13% (inactive)
CCCOc1ccc(C(=O)N/N=C/c2ccc(-c3ccc(S(=O)(=O)Nc4ncccn4)cc3)o2)cc1	35.9% (inactive)
CCOc1ccc(C(=O)N/N=C/c2ccc(-c3ccc(S(=O)(=O)Nc4ncccn4)cc3)o2)cc1	26.6% (inactive)
O=[N+]([O-])c1ccc2nc(CCCO)[nH]c2c1	-0.4% (inactive)
Nc1cccc(CCc2nc3cc4ccccc4cc3[nH]2)c1	21.5% (inactive)
c1ccc2[nH]c(CCCc3nc4ccccc4[nH]3)nc2c1	12.5% (inactive)
Nc1ccc2nc(CCCCc3nc4ccccc4[nH]3)[nH]c2c1	32.7% (inactive)
c1ccc2[nH]c(CCCCc3nc4ccccc4[nH]3)nc2c1	5.68% (inactive)
Nc1ccc2oc(-c3cccs3)nc2c1	5.03% (inactive)
c1csc(-c2nc3ccccc3[nH]2)c1	-3.54% (inactive)
OCCCc1nc2ccccc2[nH]1	13.1% (inactive)
CCOC(=O)C1=C(COC(=O)/C=C/c2ccc(OC)cc2OC)NC(=O)NC1C (stereo not drawn)	3.33% (inactive)

From PubChem BioAssay AID1903 (Southern Research Specialized Biocontainment Screening …, 2009)
